# In ChEMBL document CHEMBL1157539, “Thousands of chemical starting points for antimalarial lead identification” (Nature, 2010):
# Test system: Plasmodium falciparum
# Test: GSK_TCMDC: Inhibition of Plasmodium falciparum Dd2 in whole red blood cells, using parasite LDH activity as an index of growth. Test compounds present at 2uM
# Type: functional
row,SMILES,Inhibition [%]
1,CCCS(=O)(=O)c1nc(S(=O)(=O)c2ccc(Cl)cc2)c(N2CCCCC2)s1,34
2,COc1ccc(CNc2nccc3ccc(-c4ccc5nccn5c4)cc23)cc1.O=C(O)C(F)(F)F,47
3,CCCC(C)NC(=O)[C@H]1CNCCN1C(=O)CCCc1ccccc1.O=C(O)C(F)(F)F (stereo partly drawn),98
4,Cc1cc(O)c(-c2ccc(Sc3ccc(Cl)cc3)cc2)c(C)n1,84
5,COc1ccc2nccc([C@@H](O)CN3CCC(NCc4cc5c(F)ccc(F)c5[nH]4)CC3)c2n1.CS(=O)(=O)O,76
6,COc1ccc2nccc(N3C[C@H]4C[C@@H]3CN4CCNCc3ccc4c(n3)NC(=O)CS4)c2n1.Cl,0
7,Cc1cc(NC(=O)c2ccc(S(=O)(=O)N(Cc3ccccc3)C(C)C)cc2)no1,67
8,Nc1ncc(-c2cn[nH]c2)cc1-c1nc2ccc(Cl)cc2[nH]1,100
9,Cc1cccc(-c2nn(-c3ccccc3)cc2C(=O)Nc2nnc(C)o2)c1,63
10,O=C(c1ccc(F)c(F)c1)N1CCOC(CCN2CCC(c3ccccc3)CC2)(c2ccc(Cl)c(Cl)c2)C1 (stereo not drawn),75
11,CS(=O)(=O)NCCCNCc1ccc(-c2ccc(-c3nc4cc(C(F)(F)F)ccc4[nH]3)cc2)cc1.O=C(O)C(F)(F)F,83
12,CC(NC(=O)c1ccc(O)c(-c2ccc(Cl)c(Cl)c2)c1)C(=O)NCCN1CCOCC1 (stereo not drawn),7
13,O=C(Nc1ccc(-c2cccc(-c3nc4ccccc4[nH]3)c2)cc1)Nc1ccc2c(c1)OCO2,65
